Experimental data reported in PubChem BioAssay AID1851 (National Center for Advancing Translational Sciences (NCATS), 2009).
The whole screen tested about 16,000 compounds, of which about 4,000 (25%) were called active. Roughly 26% stayed inconclusive and do not appear here. The list is a sample of the results. Unmarked numbers belong to inactive results. Calls come from the whole dose curve; as a rule, active = well fitted curve in the direction sought with a large enough effect; inconclusive = small, poorly fitted or top-dose-only effect, or effect the other way; inactive = no such curve, though single readings can be large or run the other way.

biological target: Cytochrome P450 2C9 (Homo sapiens) (UniProt P11712); assay: Cytochrome panel assay with activity outcomes; settings: recombinant CYP, pro-luciferin dealkylation, luminescence, p450-cyp2c9; series mostly up to 57.1 µM; activity, negative = inhibition: at the top concentration
Sequence (P11712 whole entry, looked up): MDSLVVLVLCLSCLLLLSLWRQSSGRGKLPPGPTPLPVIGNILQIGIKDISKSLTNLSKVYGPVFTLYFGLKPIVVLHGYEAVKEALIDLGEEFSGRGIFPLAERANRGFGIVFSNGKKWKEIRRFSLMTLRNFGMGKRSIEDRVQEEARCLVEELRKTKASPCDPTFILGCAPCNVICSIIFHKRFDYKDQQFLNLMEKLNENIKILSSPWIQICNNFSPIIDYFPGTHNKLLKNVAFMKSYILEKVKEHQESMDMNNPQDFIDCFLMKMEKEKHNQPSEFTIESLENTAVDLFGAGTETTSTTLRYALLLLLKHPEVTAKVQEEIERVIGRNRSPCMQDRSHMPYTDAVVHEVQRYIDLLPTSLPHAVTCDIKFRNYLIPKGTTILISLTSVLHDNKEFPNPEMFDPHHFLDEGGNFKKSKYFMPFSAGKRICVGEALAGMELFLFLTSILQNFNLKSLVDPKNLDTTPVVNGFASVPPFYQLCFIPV
% is set by controls: 0 for no effect and ±100 for the full control effect.

SMILES | activity, negative = inhibition | AC50
COc1ccc(NC(=O)N2CC3(CCN(C(=O)c4csnn4)CC3)C2)cc1 | 9.55% | 
COc1cccc(Nc2ncc3ncc(=O)n(CCC#N)c3n2)c1 | -9.1% | 
NOCC(=O)O | -0.0818% | 
O=C(O)c1c[nH]c2c(ccc3[nH]cc(C(=O)O)c(=O)c32)c1=O | 12.3% [at 11.4 µM] | 
Cc1ccc(C(=O)NCc2ccc(N3CCN(C(=O)OC(C)(C)C)CC3)cc2)cc1 | -18.2% | 
CCSc1nc2ccccc2n1C(=O)/C=C\c1ccc(OC)c(OC)c1 |  | 1.58 µM (active)
CCS(=O)(=O)N1CCC(C(=O)NCc2ccc(F)cc2Cl)CC1 | 21.2% | 
CC(NC(=O)C1(C)CC1(Br)Br)C(C)(C)C (stereo unspecified) |  | 31.6 µM (active)
Cc1ccc(Nc2c([N+](=O)[O-])ccc3c2=NC2(CCCCC2)N=3)cc1 |  | 5.01 µM (active)
COC(=O)[C@H](C)NC(=O)C/C=C\[C@@H](C)[C@H]1C=C[C@H](O)[C@@H](CO)O1 | -20.2% [at 11.4 µM] | 
Cn1cccc1C(=O)N1CCC2(CCCN(Cc3ccncc3)C2)CC1 |  | 1.58 µM (active)
O=C(CSCC(=O)OCn1nnc2ccccc2c1=O)Nc1ccc(Cl)cc1 |  | 12.6 µM (active)
CN(C)Cc1ccccc1-c1cc(NCc2ccccc2)ncn1 | -1.3% [at 2.29 µM] | 
CS(=O)(=O)Nc1cccc(-c2ccc3ncnc(NC4CC4)c3c2)c1 | -17.7% [at 2.29 µM] | 
Cn1c(SCC(=O)c2ccc3c(c2)Cc2ccccc2-3)nnc1-c1ccccc1 |  | 8.91 µM (active)
Cc1noc(C)c1-c1ccc2ncnc(NCc3ccccc3)c2c1 | -8.92% [at 2.29 µM] | 
CCC(C)NS(=O)(=O)c1ccc(OCC(=O)NCC2CCCO2)cc1 (stereo unspecified) | -20% | 
CN1CCN(c2nc(-c3ccoc3)nc3ccccc23)CC1 | 6.78% [at 2.29 µM] | 
Cc1ccccc1CSc1nccn1-c1ccccc1 |  | 7.08 µM (active)
O=c1c2ccccc2nc(-c2ccc(Br)cc2)n1Cc1ccccc1 |  | 2.51 µM (active)
CCn1c(=O)c2c(O)cc(=O)oc2c2ccccc21 | -2.96% | 
CC(C)CCNc1ncnc2[nH]ncc12 | 6.22% [at 11.4 µM] | 
CC1(C)O[C@@H]2C[C@H]3[C@H]4C[C@H](F)C5=CC(=O)C=C[C@@]5(C)[C@@H]4[C@H](O)C[C@]3(C)[C@]2(C(=O)CO)O1 | -11.4% [at 25.6 µM] | 

SMILES | activity, negative = inhibition | AC50
CNCC[C@@H](Oc1ccccc1C)c1ccccc1 | 1.68% | 
CC(=O)OC[C@@H]1O[C@@H](O/N=C2/C[C@@H](O)[C@@H](O)[C@@H]3[C@@H]4C(=O)N(c5cccc(Oc6ccccc6)c5)C(=O)[C@H]4CC[C@@H]23)[C@H](OC(C)=O)[C@H](OC(C)=O)[C@@H]1OC(C)=O | 20.1% [at 11.4 µM] | 
O=C1N(c2ccccc2)c2ccccc2C1(Cc1ccncc1)Cc1ccncc1 |  | 7.94 µM (active)
O=C(O)c1cc(=O)cc(C(=O)O)[nH]1 | -3.86% | 
CCCC(=O)Nc1c(C)n[nH]c1C |  | inactive
O=C(Nc1ccccc1)/C(=C\c1ccncc1)NC(=O)c1ccccc1 |  | 0.2 µM (active)
COc1ncc2nc(-c3cccs3)c(=O)n(CCC#N)c2n1 | -3.19% | 
CN1CCN(CCCBr)CC1 | 18% [at 11.4 µM] | 
O=C1CN(C(=O)c2ccc(Br)o2)C(c2ccc(F)cc2)c2cc(Cl)ccc2N1 (stereo unspecified) |  | 6.31 µM (active)
CCC(C)Nc1nc(OCC(F)(F)F)nc(OCC(F)(F)F)n1 (stereo unspecified) | -21.4% | 
COCC(=O)N1CCC2(CC1)CN(C(=O)Nc1ccccc1)C2 |  | 1.58 µM (active)
O=c1ccc(Oc2nc(N3CCOCC3)nc(N3CCOCC3)n2)n[nH]1 | -26.1% | 
COC(=O)c1c(C)[nH]c(C)c1C(=O)c1ccccc1Cc1ccccc1 | -10.3% | 
Cn1c(=O)c2c(nc(Cc3ccccc3)n2CC(=O)O)n(C)c1=O | -4.06% [at 11.4 µM] | 
CC(=O)c1cc(CC=C(C)C)c(O)cc1O |  | 2.51 µM (active)
CC[N+](CC)(CC)CCOc1cccc(OCC[N+](CC)(CC)CC)c1OCC[N+](CC)(CC)CC | 22.4% [at 25.6 µM] | 
C/C(=N\N=C1\NC(=O)CC(C(=O)O)S1)c1cccs1 (stereo unspecified) | -23% | 
COc1ccccc1CNc1ncncc1-c1ccc(C(=O)N(C)C)cc1 | -24.3% [at 2.29 µM] | 
CCOC(=O)c1ccc(-c2ccc(CO)o2)cc1 |  | 15.8 µM (active)
C/C(=N/OC(=O)c1cccc(Cl)c1)c1nccs1 | -18.8% | 
Cc1nn(Cc2c(F)c(F)c(F)c(F)c2F)c(C)c1NC(=O)c1c(-c2ccccc2)nn(-c2ccccc2)c1C |  | 7.08 µM (active)
CCN(CC)C[C@@H](O)c1ccc2ccc3ccccc3c2c1 | -3.91% [at 11.4 µM] | 
CS(=O)(=O)N1CCC2(CC1)CN(c1ccncc1)C2 |  | 15.8 µM (active)
